According to PubChem BioAssay AID372 (MTDP, 2006):
In all, about 100,000 compounds went through this assay and about 770 (0.77%) were called active. No stated cut-off is given here; in the data, active means inhibition above about 50%; inactive means the rest. Shown is part of a subset that was picked to be rich in actives.

The molecules below were run against Gag-Pol polyprotein (Human immunodeficiency virus type 1 group M subtype B (isolate HXB2)) (UniProt P04585) (assay: RNase H inhibition, HIV 1 Gag Pol polyprotein, FRET biochemical assay, screening (AID 372)). Conditions: HIV-1 RT RNase H, FRET RNA/DNA substrate fluorescence; at 10 µM; active compounds read high.

Question: How did the inhibition turn out when `Cc1cc(OS(C)(=O)=O)c2c(-c3ccccc3)cc(=O)oc2c1` was run?
Answer: Its inhibition is 19% (inactive).

Question: How did the inhibition turn out when `Cc1ccc(C)n1-c1cc(C(=O)O)cc(C(=O)O)c1` was run?
Answer: The inhibition was 2% (inactive).

Question: Which inhibition does the source give for `O=C(c1cc(-c2ccccc2)nc2ccccc12)N1CCc2ccccc2C1` here?
Answer: Its inhibition is 9% (inactive).

Question: With `CC1CCN(C2(O)C(=O)Nc3ccc(Br)cc32)CC1` (stereo not drawn) as the molecule, how does the inhibition read?
Answer: Its inhibition is 14% (inactive).

Question: Which inhibition does the source give for `CCOc1ccccc1OCCOCCOc1c(C)cc(C)cc1Cl` here?
Answer: The inhibition was 33% (inactive).

Question: Which inhibition does the source give for `Cc1cccc(CSCc2nnc(NC(=O)Nc3ccc(Cl)cc3)s2)c1` here?
Answer: The inhibition was 31% (inactive).

Question: How did the inhibition turn out when `Cc1ccc(/C=C2\SC(=S)N(CCC(=O)Nc3cc(Cl)ccc3O)C2=O)cc1` was run?
Answer: Its inhibition is 10% (inactive).

Question: For `COc1ccc(/C=N/Nc2nc(Nc3ccc(F)cc3)nc(N3CCCCC3)n2)cc1`, which inhibition is on record?
Answer: The inhibition was 6% (inactive).

Question: `CCc1ccc(OCCCN2CCOCC2)cc1` was tested. Which inhibition did it give?
Answer: The inhibition was 3% (inactive).

Question: How did the inhibition turn out when `CC1(C)CC(=O)c2cc(C(=O)NCc3ccccc3)c(=O)n(-c3ccccc3)c2C1` was run?
Answer: Its inhibition is 15% (inactive).

Question: With `Cc1cccc(-n2c(C)cc(/C=N/NC(N)=O)c2C)c1` as the molecule, how does the inhibition read?
Answer: Its inhibition is 29% (inactive).

Question: For `Cc1ccc2oc(-c3ccc(NC(=O)COc4ccc(Cl)cc4)cc3)nc2c1`, which inhibition is on record?
Answer: The inhibition was 28% (inactive).

Question: How did the inhibition turn out when `Cc1cc(/C=C2\C(=O)NC(=S)N(c3cccc(Cl)c3)C2=O)c(C)n1-c1ccc(Cl)cc1` was run?
Answer: Its inhibition is 40% (inactive).

Question: How did the inhibition turn out when `O=C(/C=C/c1ccccc1)Nc1nc2ccc(Br)cc2s1` was run?
Answer: Its inhibition is 48% (inactive).

Question: With `Nc1cccc(C2=Nc3cccc4cccc(c34)N2)c1` as the molecule, how does the inhibition read?
Answer: Its inhibition is 56% (active).

Question: With `COc1ccccc1CC(=O)Nc1ccc(Br)cc1` as the molecule, how does the inhibition read?
Answer: Its inhibition is 38% (inactive).

Question: How did the inhibition turn out when `COc1ccccc1/C=C/C(=O)c1c(-c2ccccc2)c2cc(C)ccc2[nH]c1=O` was run?
Answer: Its inhibition is 59% (active).

Question: `O=C(CCSc1nc2ccccc2s1)Nc1ccccc1C(F)(F)F` was tested. Which inhibition did it give?
Answer: The inhibition was 13% (inactive).

Question: How did the inhibition turn out when `Cc1c(Cl)cccc1-c1ccc(C(=O)Nc2cccc(-c3nc4ccccc4o3)c2)o1` was run?
Answer: The inhibition was 10% (inactive).

Question: How did the inhibition turn out when `COC(=O)c1cccc(-c2ccc(/C=C3\C(=O)N(c4ccc(S(N)(=O)=O)cc4)N=C3C)o2)c1` was run?
Answer: Its inhibition is 28% (inactive).

Question: Which inhibition does the source give for `COC(=O)c1c(NC(=O)c2cc(-c3ccc(Cl)s3)nc3ccccc23)sc2c1CCC(C(C)(C)C)C2` (stereo not drawn) here?
Answer: Its inhibition is 1% (inactive).

Question: With `COc1cc([N+](=O)[O-])ccc1-c1ccc(/C=C2\C(=O)N(c3ccc(S(N)(=O)=O)cc3)N=C2C)o1` as the molecule, how does the inhibition read?
Answer: Its inhibition is 53% (active).

Question: `O=C1c2ccccc2NC(c2ccccc2F)N1c1ccc(Cl)cc1` (stereo not drawn) was tested. Which inhibition did it give?
Answer: Its inhibition is 5% (inactive).

Question: With `COc1cc(OC)c(OC)cc1CN1CCN(C/C=C/c2ccccc2)CC1` as the molecule, how does the inhibition read?
Answer: Its inhibition is 14% (inactive).

Question: How did the inhibition turn out when `CCOc1ccc(/C=C2/SC(NC(C)=O)=NC2=O)cc1` was run?
Answer: The inhibition was 0% (inactive).

Question: `N/C(=C\C(=O)c1ccccc1O)C(F)(F)F` was tested. Which inhibition did it give?
Answer: Its inhibition is 8% (inactive).

Question: With `COc1ccccc1CC(=O)Nc1ccc(F)cc1` as the molecule, how does the inhibition read?
Answer: Its inhibition is 10% (inactive).

Question: `COc1ccc(OC)c(C(=S)N2CCOCC2)c1` was tested. Which inhibition did it give?
Answer: The inhibition was 11% (inactive).

Question: Which inhibition does the source give for `O=C(Nc1ccc([N+](=O)[O-])cc1)c1ccc(-c2ccc(Cl)c(Cl)c2)o1` here?
Answer: The inhibition was 50% (active).

Question: For `Cc1ccc([N+](=O)[O-])cc1-c1[nH]c(-c2cccc(O)c2)nc1-c1ccccc1`, which inhibition is on record?
Answer: Its inhibition is 32% (inactive).

Question: Which inhibition does the source give for `COc1ccc(CNC(=O)CSc2nc3ccccc3[nH]2)cc1` here?
Answer: Its inhibition is 3% (inactive).

Question: `Cc1cc(Br)cc(C)c1NC(=O)c1cccnc1` was tested. Which inhibition did it give?
Answer: Its inhibition is 2% (inactive).

Question: With `Cc1cccc(N2CCN(C(=O)c3c(-c4ccccc4Cl)noc3C)CC2)c1C` as the molecule, how does the inhibition read?
Answer: The inhibition was 9% (inactive).

Question: For `COc1cc(/C=C2\SC(=S)NC2=O)ccc1OCCOc1ccccc1Cl`, which inhibition is on record?
Answer: The inhibition was 51% (active).

Question: `O=C(Nc1ccc(N2CCCCC2)cc1)c1ccc(-c2ccccc2)cc1` was tested. Which inhibition did it give?
Answer: Its inhibition is 28% (inactive).

Question: How did the inhibition turn out when `Cc1ccc(-c2nc3ccccc3s2)cc1NC(=O)COc1ccccc1` was run?
Answer: Its inhibition is 10% (inactive).

Question: With `CCOC(=O)C1=C(C)N=c2s/c(=C/c3ccc(-c4cccc(C(F)(F)F)c4)o3)c(=O)n2C1c1cccs1` (stereo not drawn) as the molecule, how does the inhibition read?
Answer: The inhibition was 6% (inactive).

Question: For `Cc1nc(-c2ccccc2)sc1C(=O)Nc1ccc(Br)cc1`, which inhibition is on record?
Answer: The inhibition was 15% (inactive).

Question: How did the inhibition turn out when `Cn1c(/C=C/c2cccc(Oc3ccccc3)c2)c([N+](=O)[O-])c(=O)n(C)c1=O` was run?
Answer: Its inhibition is 54% (active).

Question: With `CCOc1ccc(NC(=S)NC(=O)/C=C/c2ccc(OC)c(OC)c2)c([N+](=O)[O-])c1` as the molecule, how does the inhibition read?
Answer: Its inhibition is 2% (inactive).

Question: `COc1ccc(C)cc1NC(=O)C(=O)NCc1cccnc1` was tested. Which inhibition did it give?
Answer: The inhibition was 40% (inactive).

Question: Which inhibition does the source give for `Cc1cc([N+](=O)[O-])ccc1-c1ccc(/C=C2\C(=O)NC(=O)N(Cc3ccccc3)C2=O)o1` here?
Answer: The inhibition was 60% (active).

Question: Which inhibition does the source give for `CC(/C=C/c1ccccc1)=N/NS(C)(=O)=O` here?
Answer: Its inhibition is 3% (inactive).

Question: `COc1cc([N+](=O)[O-])ccc1-c1ccc(/C=C2\C(=O)N(c3ccc(C(=O)O)cc3)N=C2C)o1` was tested. Which inhibition did it give?
Answer: The inhibition was 26% (inactive).

Question: `N#Cc1c(-c2ccc(Br)cc2)cc(-c2ccco2)c(C#N)c1N` was tested. Which inhibition did it give?
Answer: Its inhibition is 58% (active).

Question: With `O=C1CC(c2ccc(Cl)cc2)CC2=C1C(c1ccccc1F)Nc1ccccc1N2` (stereo not drawn) as the molecule, how does the inhibition read?
Answer: Its inhibition is 0% (inactive).

Question: Which inhibition does the source give for `COc1cccc(OC)c1C(=O)Nc1cc(C)ccn1` here?
Answer: The inhibition was 0% (inactive).

Question: `COC(=O)C(=C/C(C)=C/c1ccco1)C(=O)OC` was tested. Which inhibition did it give?
Answer: The inhibition was 1% (inactive).

Question: With `Cc1ccc2[nH]c(=O)c(C(=O)/C=C\c3ccccc3)c(-c3ccccc3)c2c1` as the molecule, how does the inhibition read?
Answer: The inhibition was 45% (inactive).

Question: For `COc1ccc2oc(=O)c(-c3csc(/N=C/c4ccccc4O)n3)cc2c1`, which inhibition is on record?
Answer: Its inhibition is 67% (active).

Question: Which inhibition does the source give for `O=C(Nc1ccc2oc(-c3ccc(F)cc3)nc2c1)c1ccc2c(c1)OCCO2` here?
Answer: The inhibition was 51% (active).

Question: Which inhibition does the source give for `O=C(O)c1ccccc1C(=O)Nc1ccc2c(c1)C(=O)c1ccccc1C2=O` here?
Answer: The inhibition was 0% (inactive).

Question: `Cc1cc2nc(-c3cccc(NC(=O)/C=C/c4ccco4)c3)oc2cc1C` was tested. Which inhibition did it give?
Answer: Its inhibition is 12% (inactive).

Question: Which inhibition does the source give for `CCC(=O)c1cc(Cl)ccc1NC(=O)c1ccc(Br)cc1` here?
Answer: Its inhibition is 10% (inactive).

Question: `O=C1C=CC(=O)N1c1ccc(-c2nc3ccc(N4C(=O)C=CC4=O)cc3[nH]2)cc1` was tested. Which inhibition did it give?
Answer: The inhibition was 14% (inactive).

Question: For `COc1cc(/C=c2\sc3nc4c(C)c(C)ccc4n3c2=O)cc(OC)c1O`, which inhibition is on record?
Answer: Its inhibition is 58% (active).

Question: Which inhibition does the source give for `Cc1cccc(C)c1NC(=S)NC(=O)c1ccccc1` here?
Answer: The inhibition was 7% (inactive).

Question: With `O=C(Nc1ccc(Cl)c(-c2nc3ccccc3[nH]2)c1)c1cc2ccccc2o1` as the molecule, how does the inhibition read?
Answer: Its inhibition is 11% (inactive).

Question: With `O=C1c2cccc3ccc(Cl)c(c23)C(=O)N1Oc1ccc([N+](=O)[O-])cc1[N+](=O)[O-]` as the molecule, how does the inhibition read?
Answer: The inhibition was 3% (inactive).

Question: For `COc1cc(C(=O)NC(=S)Nc2cccc(-c3nc4ncccc4o3)c2C)cc(OC)c1OC`, which inhibition is on record?
Answer: The inhibition was 17% (inactive).

Question: Which inhibition does the source give for `Cc1cc(C)c2oc(-c3ccc(C)c(NC(=O)COc4ccccc4C)c3)nc2c1` here?
Answer: Its inhibition is 55% (active).

Question: With `COc1ccc(C(=O)Nc2ccc(S(=O)(=O)Nc3ncccn3)cc2)cc1OC` as the molecule, how does the inhibition read?
Answer: The inhibition was 0% (inactive).

Question: With `Cc1cc(/C=C(\C#N)C(=O)Nc2ccc(F)cc2)c(C)n1-c1ccc2c(c1)OCO2` as the molecule, how does the inhibition read?
Answer: The inhibition was 7% (inactive).
